# Only some compounds are listed: those with a hit (about 3.6% of all), similar ones and a draw of the others.
# TWEAK-Fn14 inh: inhibitors of TWEAK-Fn14 signaling, primary screen, luciferase reporter cells, uHTS. TWEAK-stimulated Fn14 reporter cells, luciferase luminescence, 8 h. inhibition, % at 10 µM. 2% of 360,000 active; in the data active means inhibition above about 50%
# EBV LMP1 NFkB: EBV LMP1-driven NF-kappaB luciferase reporter inhibitors, primary screen, cell-based, luminescence, single point; LMP1-induced NF-kappaB luciferase reporter cells; inhibition, % at 12.5 µM; 0.69% of 350,000 active; AID 504558, 2011; in the data active means inhibition above about 41%; inconclusive means no clear call, values can overlap the other calls;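 further: 0% = neutral control wells and 100% = reference inhibitor control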
# HSF-1 act: HSF-1 activators, primary screen, NIH3T3-HGL cells, MG132 stress, luminescence, single point | NIH3T3-HGL HSF-1 luciferase reporter, 8 h; 100% = twice DMSO control signal | 1.7% of 300,000 active | activation, % at 9 µM;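 active means mean replicate activation of at least 50% with a set share of replicates each reaching 50%; inconclusive means only one of those two conditions met; inactive means mean below 50% and too few replicates reaching it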;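 further: 0% = median of the neutral control wells and 100% = twice that signal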
# TROY NFkB inh: inhibitors of TROY-driven NF-kB signaling, primary screen, Q293 LMP1-TROYcd cells, NF-kB luciferase, uHTS. inhibition, % at 10 µM. 0.98% of 360,000 active. Q293 LMP1-TROYcd NF-kB luciferase reporter, 4 h. AID 1347056, 2019;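 active means compounds whose plate-normalised and pattern-corrected inhibition of the luciferase reporter signal at the single screening dose is 50% or more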
# LGR2 antag: inhibitors of bursicon-induced LGR2 CRE-luciferase signal, primary screen, cell-based, HEK293, CRE-luciferase reporter, bursicon stimulation | 0.35% of 380,000 active | inhibition, % at 9.99 µM | bursicon-stimulated, 4 h | AID 720647, 2013;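 active means drop in luminescence signal, shown as inhibition above about 50% in the replicate tests, limit read from the data, passing the limit was not always enough; inconclusive means probably only some replicates passing the limit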;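 further: agonist challenge used bursicon conditioned medium at about half maximal strength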
# HSF1 inhib: HSF1 inhibitors in luciferase reporter cells, primary screen, cell-based, NIH3T3, luminescence | NIH3T3-HGL HSE-luciferase, MG132-induced, luminescence 8 h; hits give low values | activity change, negative = inhibition, % at 7.5 µM (by protocol) | 0.77% of 300,000 active;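 active means more than half of replicate wells show activity change below -50%, luminescence cut by over half; inconclusive means some wells, but at most half, below -50%; inactive means no replicate well below -50%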;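 further: luciferase reports HSF-1 transcriptional activity via heat shock element; 0% = median of DMSO wells and -100% = zero luminescence signal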
# Starred values were filed as active, the others as inactive; ? = inconclusive; . = not tested or not shown.
SMILES,TWEAK-Fn14 inh,EBV LMP1 NFkB,HSF-1 act,TROY NFkB inh,LGR2 antag,HSF1 inhib
COc1ccc2c(c1)CCCN2C(N)=O,58*,10,-8,4,-1,0
COc1ccc(C(C(=O)NCC2CCCO2)N(Cc2ccco2)C(=O)c2snc(C(N)=O)c2N)cc1OC (stereo unspecified),52*,-2,-3,-13,19,-5
O=[N+]([O-])c1ccc(/C=N/N=C/c2ccc([N+](=O)[O-])o2)o1,84*,-17,.,-61,82*,.
CCSc1nnc([C@H](Cc2c[nH]c3ccccc23)NC(=O)OC(C)(C)C)o1,8,1,59*,-6,.,19
Cn1c2c(c(=O)[nH]c1=O)C(c1cccc(O)c1)C1=C(N2)c2ccccc2C1=O (stereo unspecified),-267,47*,.,-88,13,.
O=C(NCCNC(=O)c1cc(OCC(F)(F)F)ccc1OCC(F)(F)F)Nc1cccc(C(F)(F)F)c1,5,-5,9,24,.,8
COc1ccc(C(=O)N/N=C(\c2ccccc2)c2ccccn2)cc1,-28,22,100*,-7,.,38
Cc1cccc2cc(-c3nc4ccc(C(=O)O)cc4[nH]3)c(=O)oc12,85*,9,-6,1,.,-7
Clc1ccc(-c2cc(-c3ccccc3)on2)cc1,34,-56,.,-39,-51,.
O=S1(=O)N=C(Oc2cccc3ccccc23)c2ccccc21,23,8,44,58*,-17,28
Cc1noc(C)c1S(=O)(=O)N(C)C[C@H]1OCCCC[C@H](C)Oc2ccc(NC(=O)Cc3ccccc3)cc2C(=O)N([C@H](C)CO)C[C@H]1C,.,.,.,.,16,.
COc1ccc(N(C)S(=O)(=O)c2cccc(C(=O)OCC(=O)c3c(N)n(C)c(=O)n(C)c3=O)c2)cc1,71*,16,.,65*,33,.
O=[N+]([O-])c1ccc(SNc2ccccc2)c([N+](=O)[O-])c1,-18,9,.,15,-3,.
CC1=NN(c2ccccc2)C(=O)C1N=Nc1cccc(O)c1 (stereo unspecified),25,1,?,-1,-39,29
NC(=O)c1nsc(C(=O)N(c2cccc(F)c2)C(C(=O)NC2CCCC2)c2ccco2)c1N (stereo unspecified),-2,3,-84,6,15,-81*
Cc1nc2c(-c3ccc(Cl)cc3)c(C)[nH]n2c(=O)c1Cc1ccccc1,40,43*,-49,32,16,-47
COc1ccc(OC)c(NC(=O)CSc2ccccc2)c1,1,-1,30,-5,.,9
COc1ccc2cc3c(N)nn(C(=O)c4cccc(F)c4)c3nc2c1,14,26,-49,15,13,-40
CC(C)(C)[C@H]1C=C(C(=O)Nc2ccccc2)O[C@@H](OCCCCO)C1,84*,6,-69,84*,-35,-61*
CCCC(c1nnnn1CC(=O)OCC)N(Cc1cc2c(C)cc(C)cc2[nH]c1=O)C1CCCC1 (stereo unspecified),11,1,92*,1,.,66
Cc1c(-c2cccc(Cl)c2)nc2ccccc2c1C(=O)OCC(=O)Nc1ccc2c(c1)OCO2,52*,2,-11,27,-15,-3
CCOc1ccccc1NC(=O)Cn1c(=O)sc2ccccc21,-13,64*,12,-1,5,5
Cn1ncc2c(Nc3ccc(Br)cc3)nc(Nc3ccc(Br)cc3)nc21,53*,-2,-2,29,7,-10
C[C@@H](NC(=O)C[C@H]1CC[C@@H](NC(=O)C2CCC2)[C@H](CO)O1)c1ccccc1,.,.,.,.,14,.
Cc1ccc(OCC(=O)c2cc(C)n(-c3cc(C)on3)c2C)c([N+](=O)[O-])n1,10,15,.,-19,13,.
C[C@@H]1CN([C@H](C)CO)S(=O)(=O)c2ccc(-c3cncnc3)cc2O[C@@H]1CN(C)Cc1cccnc1,.,.,.,.,6,.
Cc1cc(C(C)(C)C)cc(S(=O)(=O)Nc2cccc(C(=O)O)c2)c1C,6,5,-4,-1,2,-3
O=C(Nc1ccccc1F)N[C@@H]1CC[C@H](CCNC(=O)C2CCCCC2)O[C@H]1CO,.,.,.,.,-10,.

# Screens deposited in PubChem BioAssay by several laboratories.
